# Source: PubChem (National Center for Advancing Translational Sciences (NCATS))
# This is a sample that favours compounds with a hit; in the whole collection about 7.3% have one here.
# ELG1 genotox = qHTS screen for small molecules that induce genotoxicity in human embryonic kidney (HEK293T) cells expressing luciferase-tagged ELG1 | HEK293T ELG1-luciferase reporter, luminescence, 16 h | Potency, µM (doses to about 46 µM), most hits filed as activators | 330,000 compounds, 1.3% hits | AID 504466, 2011; note: nearly all actives have a fitted effect of over 60% in size
#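 Cells (2,000/well) expressing the ELG1-luciferase fusion are dosed by pin tool and kept 16 hr at 37 °C, 5% CO2. Signal comes from ONE-Glo luciferase reagent after 30 min at room temperature.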
# Rab9 prom act = qHTS Assay for Rab9 Promoter Activators; 320,000 compounds, 2.8% hits; Huh7 Rab9 promoter-luciferase reporter, luminescence, 24 h; Potency, µM (top dose mostly 9.22 µM), usual class: activators; note: nearly all actives have a fitted effect of over 60% in size
#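 Steps: seed 1500 Huh7 Rab9-luc cells per well, rest 2 h at 37 °C; add compound in DMSO; incubate 24 h; add luciferase reagent, 10 min ambient; read luminescence.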
# FLuc counter = qHTS profiling assay for firefly luciferase inhibitor/activator using purifed enzyme and Km concentrations of substrates (counterscreen for miR-21 project) | Luciferin 4-monooxygenase (Photinus pyralis), P08659 | purified FLuc, Km substrates, luminescence inhibition | Potency, µM (series often up to 57.5 µM), usual class: inhibitors | 360,000 compounds, 6.9% hits | AID 588342, 2011; note: nearly all actives have a fitted effect of over 55% in size
# Target sequence (P08659 whole entry, looked up): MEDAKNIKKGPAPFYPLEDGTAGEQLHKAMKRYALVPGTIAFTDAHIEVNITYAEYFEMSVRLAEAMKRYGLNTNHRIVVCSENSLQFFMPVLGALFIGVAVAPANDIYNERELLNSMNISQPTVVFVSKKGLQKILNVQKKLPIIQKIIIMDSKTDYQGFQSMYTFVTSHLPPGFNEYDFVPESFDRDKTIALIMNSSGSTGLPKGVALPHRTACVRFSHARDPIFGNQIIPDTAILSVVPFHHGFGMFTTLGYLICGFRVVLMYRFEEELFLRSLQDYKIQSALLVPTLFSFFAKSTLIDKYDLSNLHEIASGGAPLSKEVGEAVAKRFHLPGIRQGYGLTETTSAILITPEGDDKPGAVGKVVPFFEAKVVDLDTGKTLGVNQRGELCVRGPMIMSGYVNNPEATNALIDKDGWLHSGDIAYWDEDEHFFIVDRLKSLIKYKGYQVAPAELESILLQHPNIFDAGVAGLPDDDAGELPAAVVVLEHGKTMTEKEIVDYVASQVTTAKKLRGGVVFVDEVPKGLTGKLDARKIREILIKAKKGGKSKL
#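 Purified P. pyralis luciferase (10nM final) with 10uM D-luciferin and 10uM ATP (Km levels) in 50mM Tris acetate pH 7.5, 10mM Mg acetate, 0.01% Tween-20, 0.05% BSA; qHTS 6-point titration, ~60 µM downward; luminescence read.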
# SMN2 splice enh = qHTS Assay for Enhancers of SMN2 Splice Variant Expression | HEK293 SMN2-luciferase splicing reporter, luminescence, 30-36 h | Potency, µM (top dose mostly 46.1 µM), actives largely listed as activators | 210,000 compounds, 2.8% hits; note: nearly all actives have a fitted effect of over 55% in size
#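 HEK293 cells carry an SMN2 minigene-luciferase reporter in which exon 7 inclusion puts luciferase in frame. Cells were seeded at 2000 cells/well, attached for 10-12 hours, then exposed to compounds for 30-36 hours at 37C before ONE-Glo luminescence.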
# KinaseGlo FLuc = Counterscreen for Luciferase (Kinase-Glo TM) Inhibition; Kinase-Glo luciferase, ATP luminescence, 8 min; Luciferin 4-monooxygenase (Photuris pensylvanica), Q27757; 200,000 compounds, 0.28% hits; Potency, µM (top dose mostly 38.3 µM), hits mostly inhibitors; note: nearly all actives have a fitted effect of over 60% in size
#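 Luminescence was the read-out, taken after 8-minute incubation at ambient temperature. Luciferase turned over luciferin with 10 uM ATP in imidazole pH 7.2 buffer containing KCl, MgCl2, Tween 20 and BSA.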
# NPC1 promoter act = qHTS Assay for NPC1 Promoter Activators | Huh7 NPC1 promoter luciferase reporter, 24 h | Potency, µM (doses to about 9.22 µM), actives largely listed as activators | 320,000 compounds, 2.4% hits; note: nearly all actives have a fitted effect of over 60% in size
#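 Stably transfected Huh7 (NPC1 promoter→luciferase), 1500 cells/well in Opti-MEM + 10% FBS, 2 h settle, then compound 24 h at 37 °C. Luminescence after 10 min with Amplite reagent.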
# A number is an active result; - = inactive; ? = inconclusive; . = no result given; [ ] = another dose, or the depositor's remark. Calls come from the whole dose curve; as a rule, active = well fitted curve in the direction sought with a large enough effect; inconclusive = small, poorly fitted or top-dose-only effect, or another doubt; inactive = no such curve, though single readings can be large; an effect the other way counts as inactive or inconclusive.
SMILES,ELG1 genotox,Rab9 prom act,FLuc counter,SMN2 splice enh,KinaseGlo FLuc,NPC1 promoter act
Cn1c(SCc2ccccc2[N+](=O)[O-])nnc1-c1cccnc1,?,?,-,-,-,-
CC(NC(=O)c1ccc(Cn2c(SCc3ccccc3)nc3cccnc32)cc1)c1ccccc1 (stereo unspecified),.,.,-,.,.,.
CC1(C)NC(=O)N(CCOCCOc2ccc3ccccc3c2Br)C1=O,?,-[1.84 µM],?,-,-,-
COc1ccc(NC(=O)c2sc3nc[nH]c(=O)c3c2C)cc1OC,.,.,-,.,.,.
CN(C)c1ccnc2sc(C(=O)c3ccc(Br)cc3)c(N)c12,-,?,?,22.4µM,-,?
Cc1cc(O)c(-c2n[nH]c3c2C(c2cccc(O)c2)N(Cc2cccnc2)C3=O)cc1Cl (stereo unspecified),-,-,-,20µM,-,-
COC(=O)c1cccc(NC(=O)Nc2ccc(Cl)c(Cl)c2)c1,-,3.55µM,15.1µM,-,-,?
COC(=O)C1=C(C)NC(=O)/C1=C\c1cc(C)n(-c2ccccc2F)c1C,-,-,12µM,25.1µM,-,-
COc1cc(/C=C2/C(=O)NN(c3ccccc3)C2=O)cc(Br)c1O,-,-,17µM,.,.,-
Cn1c(Cn2c(=O)sc3ccccc32)nnc1SCc1ccccc1,-,-,-,-,-,-
O=C(O)c1ccccc1NC(=S)NC(=O)c1sc2ccccc2c1Cl,-,-,23.9µM,-,-,-
O=[N+]([O-])c1ccccc1N/N=C\c1ccccc1Cl,?,2.8µM,0.67µM,7.9µM,?,?
Cc1ccc(CN2CCN(CC(C)C)C(CCO)C2)s1 (stereo unspecified),?,?,17µM,.,-,-
Cc1ccc(S(=O)(=O)NCC2CCCO2)cc1[N+](=O)[O-] (stereo unspecified),-,-,-,-[1.84 µM],-,-
O=c1cc(-c2ccccc2)[nH]n1-c1nc2ccccc2[nH]1,?,-,19µM,-,-,-
O=C1CC(c2ccc(F)cc2)CC2=C1C=Nc1ccccc1N2 (stereo unspecified),-,-,-,-,-,-
CON/C=C(\C=Nc1ccc(Cl)cc1)c1ncc(C(F)(F)F)cc1Cl,-,-,-,-,-,-
CCN(CC)C(=S)SCC(=O)c1ccccc1,?,2.8µM,12µM,13µM,-,2.2µM
CCN(CC)CCCN1C(=O)C(O)=C(C(=O)c2sc(C)nc2C)C1c1ccc(C)o1 (stereo unspecified),-,-,-,-,-,-
O=C(O)c1cc(-c2ccco2)nc2ccc(Br)cc12,-,-,19µM,-,-,-
CCC(C)(C)C(=O)Nc1nnc(CCc2ccccc2)s1,20.6µM,3.98µM,?,.,.,2.82µM
Cc1c(CC(=O)NCC(=O)NCC(=O)O)c(=O)oc2c(C)c3oc4c(c3cc12)CCCC4,-,-,?,.,.,-
COc1ccc(/C(C)=N/Nc2ccc(C(=O)O)cc2)cc1OC,?,1.3µM,6.7µM,?,-,0.63µM
CCOc1cc(/C=N/Nc2cccc(C(=O)O)c2)ccc1OCC(=O)N1CCCCC1,?,4.5µM,21µM,11µM,-,4µM
CCOC(=O)C1=C(O)/C(=C\c2cc(C)n(-c3ccccc3F)c2C)N=C1C,-,-,0.601µM,-,-,-
SMILES,ELG1 genotox,Rab9 prom act,FLuc counter,SMN2 splice enh,KinaseGlo FLuc,NPC1 promoter act
CN(C)S(=O)(=O)N1CCc2ccc(NC(=O)c3ccc(C(F)(F)F)cc3)cc2C1,-,-,4.78µM,.,.,-
Clc1ccccc1CN1CCN(/N=C/C=C\c2ccco2)CC1,-,?,16.9µM,-,-,-
Cc1ccc(C(=O)NC(=S)NCC2CCCO2)cc1 (stereo unspecified),?,?,16.9µM,14.1µM,-,2.82µM
O=C1CCCc2c1[nH]c1ccc(CN3CCCCC3)cc21,?,-,-,-,-,-
O=C(NCc1ccccc1Cl)c1cccc(NC2=NC3CS(=O)(=O)CC3S2)c1 (stereo unspecified),-,-,-,.,.,-
CCOc1ccc(-c2cc(C(=O)N3CCCC3)c3ccccc3n2)cc1,?,1.4µM,0.48µM,.,.,3.5µM
CCOC(=O)C1CCN(C(=O)c2ccc(Br)o2)CC1,-,-,-,-,-,-
Cc1cc(C(=O)Nc2ccc(Cl)cc2)c(C)n1Cc1cccs1,2.3µM,0.32µM,0.6µM,.,.,0.71µM
CCc1ccc(NC(=O)Nc2ccc3c(c2)CCC3)cc1,?,?,-,.,.,?
O=c1cc(C(F)(F)F)nc(SCc2cccc3ccccc23)[nH]1,-,-,-,.,.,-
O=C(Nc1ccc2ccccc2c1)c1cn(-c2ccccc2)nc1-c1cccs1,-,-,6.01µM,-,-,-
O=C(Nc1cc(C(F)(F)F)ccc1Cl)c1cc(-c2ccc3c(c2)OCCO3)on1,.,.,1.7µM,.,.,.
O=C(Nc1cccc(C(=O)Nc2cccc(Br)c2)c1)c1ccccc1,-,-,?,.,.,-
CCOc1ccccc1NC(=O)c1cc2ccccc2oc1=O,-,1.1µM,-,.,.,3.2µM
C#CC(C)(C)NC(=O)c1ccc(-c2ccccc2F)cc1,?,?,19µM,.,.,?
COc1ccccc1NC(=O)C(Cc1ccc(Cl)cc1)c1nn[nH]n1 (stereo unspecified),-,-,-,-,-,-
CCOC(=O)c1cnn2c(N)c(C#N)cnc12,-,-,-,-,-,-
O=C(N/N=C/c1cccnc1)c1cc2ccccc2o1,-,-,?,-,-,-
COc1ccccc1COC(=O)N/C=C/c1ccco1,-,?,15µM,?,-,?
CC(C1CC2CCC1C2)n1c(COc2ccccc2F)nnc1SCC(N)=O (stereo unspecified),-,-,-,-,-,-
Cc1ccc(O)c(N)c1,-,-,?,-,.,-
COC(=O)C1=C(Cn2cnc3ccccc32)NC(=O)NC1c1cc(C)ccc1C (stereo unspecified),-,-,-,-,-,-
Nc1ncnc2c1ncn2[C@@H]1O[C@H](COS(=O)(=O)O)[C@@H](O)[C@H]1O,-,-,-,.,.,-
Cc1nc(C)c(-c2csc(N)n2)s1,-,-,-,.,-,-
O=C(Nc1nc2ccsc2c(=O)s1)c1ccco1,?,?,15µM,.,.,?
CN(CCC#N)c1ccc(/C=C(\C#N)c2ccccn2)cc1,0.651µM,0.501µM,1.51µM,1µM,?,0.501µM
Cc1cc(C2=NNC(=Nc3ccc(S(=O)(=O)N4CCOCC4)cc3)SC2)c(C)n1C,-,-,-,.,.,-
Brc1ccc(N=NNc2ccccc2)cc1,?,?,6µM,.,.,?
CN(C)c1ccc(/C=N/NC(=O)c2ccc3nc[nH]c3c2)cc1,-,-,13µM,.,.,-
c1ccc(Cn2ncc3c(NCc4ccco4)ncnc32)cc1,-,-,-,.,.,-
